The campaign covered roughly 63,000 compounds. About 1,100 (1.7%) were called active.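 How the source made its calls: active means compounds whose percent cytotoxicity in the single-dose primary screen, scaled between solvent and toxic-drug controls, exceeds 50; inactive means the rest.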 What follows is part of a selection rich in actives, with near analogues and random picks from the rest. Entries with a potency or affinity are not part of this list.
Assay: cytotoxicity in KRAS-transformed pancreatic duct cells, primary screen, cell-based, fluorescence, HTS (AID 431);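 further: 0% = DMSO solvent wells and 100% = doxorubicin-treated wells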
Details: HPDE-C7K KRASV12 cells, Alamar Blue viability, 48 h; at 10 µM; hits give high values

Structure (SMILES)	cytotoxicity
O=C(c1ccc(Cl)cc1)N1CCCOC1	0.8% (inactive)
COc1cc(-c2nnc3sc(-c4cccs4)nn23)cc(OC)c1OC	62.9% (active)
CCCOc1ccc2ccccc2c1/C=N/n1c(C)nnc1-n1nc(C)cc1C	39.3% (inactive)
COc1ccc(-c2[nH]ncc2Oc2ccccc2OC)c(O)c1	42.5% (inactive)
Cc1nnc2ccc(N3CCN(c4cccc(C(F)(F)F)c4)CC3)nn12	3.9% (inactive)
Cn1ccnc1Sc1nnnn1-c1ccccc1	-9.8% (inactive)
CCc1nc(OCCN(CC)CC)c2oc3ccccc3c2n1	15.9% (inactive)
O=S(=O)(Nc1ccc2oc(-c3ccccc3)nc2c1)c1ccccc1	15.5% (inactive)
CN1CCc2ccccc2C1C1CCNCC1 (stereo not given)	1.4% (inactive)
O=C(NCC(F)(F)F)Nc1nnc(C(F)(F)F)s1	12.5% (inactive)
Nc1ncnc2c1ncn2[C@@H]1O[C@H](CO)[C@@H](O)[C@H]1O	-17.3% (inactive)
COc1ccc(-c2coc3c(CN4CCCCC4)c(O)c(CN4CCCCC4)c(O)c3c2=O)cc1	54.7% (active)
O=C(NC1CCCCC1)N1CCC(c2nc3ccc(Cl)cc3[nH]2)CC1	7.4% (inactive)
Cc1ccc(S(=O)(=O)Cc2ccc(C(=O)N3CCN(c4cc(C)ccc4C)CC3)o2)cc1	20.6% (inactive)
Cn1c(CCCCCN)nc2ccccc21	-27.2% (inactive)
O=C(NCc1ccc2c(c1)OCO2)c1cc2n(n1)C(C(F)(F)F)CC(c1ccc3c(c1)OCO3)N2 (stereo not given)	21.6% (inactive)
CC(=O)O[C@]1(C(C)=O)CC[C@H]2[C@@H]3C[C@H](C)C4=CC(=O)CC[C@]4(C)[C@H]3CC[C@@]21C	3.4% (inactive)
CC1=C(C(=O)Nc2ccccc2)C(c2ccco2)C(C#N)=C(SCC(=O)Nc2cccc(C)c2C)N1 (stereo not given)	79.6% (active)
Cc1cc(C(=O)COc2ncnc3sccc23)c(C)n1C1CC1	-0.1% (inactive)
O=S(=O)(O)c1nc2ccccc2n1CCOc1ccccc1	5.6% (inactive)
O=C(CN(Cc1ccco1)S(=O)(=O)c1cccs1)Nc1ccccc1C(F)(F)F	-23.6% (inactive)
Cc1nc2cc(CO)ccc2s1	1.8% (inactive)
c1ccc(-c2nc(NCc3ccco3)c3ccccc3n2)nc1	20% (inactive)
COc1ccc(NC(=O)CSc2nnc(-c3ccccc3C)n2N)cc1OC	-2.1% (inactive)
Cc1sc(NC(=O)c2ccco2)c(C(c2cccnc2)N2CCN(c3ccc(F)cc3)CC2)c1C (stereo not given)	1.9% (inactive)

Structure (SMILES)	cytotoxicity
Cc1cc(NC(=O)C23CCC(C)(C(=O)O2)C3(C)C)no1 (stereo not given)	1.7% (inactive)
O=C(Nc1ccc(Nc2ccccc2)cc1)c1ccc(Br)o1	93% (active)
[O-][n+]1onc2c1CCc1nnc(-c3ccccc3)cc1-2	8.2% (inactive)
CCOC(=O)c1ccc(-n2c(N)c(C(=O)NCc3ccco3)sc2=S)cc1	10.8% (inactive)
CC(C)CCn1cnc2c(cnn2-c2ccc(F)cc2)c1=O	-10.9% (inactive)
Cc1cccc(NC(=O)CSc2nnc(-c3ccccc3)n2N)c1	1% (inactive)
O=C(CN1CCN(c2ccccn2)CC1)N1c2ccccc2CCc2ccccc21	-4.4% (inactive)
CCOc1ccc2[nH]c3c(N4CCN(c5ccccn5)CC4)ncnc3c2c1	77.1% (active)
COc1cc(CC(=O)NCc2ccc3c(c2)OCO3)cc(OC)c1OC	-11.8% (inactive)
CSc1nc(N2CCN(CCO)CC2)c2sc3nc(-c4ccco4)c4c(c3c2n1)CCC4	4.4% (inactive)
CCCc1nnc(NC(=O)c2cccc(OC)c2)s1	-25.2% (inactive)
O=C(Nc1cccc(-c2nc3ccccc3[nH]2)c1)c1ccco1	9.8% (inactive)
Cc1cc(NCCN2CCOCC2)n2c(nc3ccccc32)c1C#N	11.6% (inactive)
CCOC(=O)c1cccc(NC(=O)CSc2nc3ccccc3c(=O)n2CC)c1	-11.5% (inactive)
CC(=O)N[C@H]1C[C@@H]1c1ccccc1	6.6% (inactive)
COc1ccc(OC)c(NC(=O)c2cnc3ccccn3c2=O)c1	12.6% (inactive)
Cc1c(C(=O)N2CCOCC2)[nH]c2c1C(=O)CC(c1ccc(Cl)cc1)C2 (stereo not given)	-7.4% (inactive)
COC(=O)c1[nH]c2c(c1C)C(=O)CC(c1ccc(C)cc1)C2 (stereo not given)	-3.1% (inactive)
CCn1c(SCC(=O)N2CCCC2)nc2c1c(=O)n(C)c(=O)n2C	-12.3% (inactive)
O=C(Nc1ccc2nn(-c3ccccc3)nc2c1)c1ccc(Br)o1	13.2% (inactive)
Cc1sc2nc(SCC(=O)c3cc(C)n(CC4CCCO4)c3C)n(C(C)C)c(=O)c2c1C (stereo not given)	22.2% (inactive)
CSc1nc(-c2ccco2)cc(-c2ccccc2)c1C#N	45% (inactive)
Cc1ccccc1CS(=O)(=O)CCC(=O)N1CCN(c2ccc(N3CCOCC3)nn2)CC1	3.2% (inactive)
CCc1[nH]nc2c1C(c1ccc(Br)s1)C(C#N)=C(N)O2 (stereo not given)	5% (inactive)
Cc1nc(N2CCc3ccccc3C2)[nH]c(=O)c1CCC(C)C	8.4% (inactive)

Structure (SMILES)	cytotoxicity
Cc1nc(NC(=O)CSc2ccccc2N)sc1C	3% (inactive)
CN(C)CC(=O)c1ccc(-c2ccccc2)cc1	-1.7% (inactive)
O=C(Nc1ccccc1N1CCN(C(=O)c2ccccc2)CC1)c1cc2ccccc2o1	-7.4% (inactive)
CCn1c(SCC(=O)NCc2ccco2)nc2c1c(=O)n(C)c(=O)n2C	-20.9% (inactive)
CC(C)(C)Nc1ncnc2c1cnn2-c1ccccc1	17.2% (inactive)
Cc1cnc(C(=O)Nc2ccccc2C(=O)N2CCOCC2)cn1	1.7% (inactive)
COc1cccc(C(=O)Nc2nnc(-c3ccc(Cl)cc3)o2)c1	85% (active)
COC(=O)C(C)Sc1nc2c(c(=O)[nH]c(=O)n2C)n1CCCc1ccccc1 (stereo not given)	-4.9% (inactive)
Cn1c(NCc2ccccc2)nc2c1c(=O)n(Cc1ccccc1)c(=O)n2C	-0.5% (inactive)
CC1=C(C(=O)OC(C)C)C(c2ccccn2)n2ncnc2N1 (stereo not given)	5.9% (inactive)
COc1ccc(C(=O)Nc2nnc(-c3ccccc3)o2)cc1OC	-0.9% (inactive)
O=C(CCN1CCc2ccccc21)c1ccc2c(c1)OCCO2	4.4% (inactive)
O=C(Nc1cccc(Cl)c1)c1ccc2c(=O)n3c(nc2c1)CCCCC3	53.7% (active)
Cc1ccc(NC(=O)CC2Nc3ccccc3NC2=O)cc1Cl (stereo not given)	51.6% (active)
CC(=O)Nc1ccc(NC(C)=O)s1	-16.5% (inactive)
COc1ccc(-c2cc(-c3c(O)c(OC)c4occc4c3OC)[nH]n2)cc1OC	36.2% (inactive)
CCOc1ccc(-c2n[nH]c(C)c2-c2ccccc2OC)c(O)c1	-3.5% (inactive)
O=C(NCCCN1CCN(c2ccccc2F)CC1)Nc1ccc(F)cc1	-10.3% (inactive)
CC(C)(C)NC(=O)c1ccc(COc2ccccc2Br)o1	-20.3% (inactive)
CCOc1ccc(-c2nnn(CC(=O)Nc3ccccc3OC)n2)cc1OCC	-3.2% (inactive)
O=c1c2ccccc2nnn1CSc1nc2cc(Cl)ccc2c(=O)n1Cc1ccco1	6.2% (inactive)
CC(C)Cc1cc(C(=O)O)n[nH]1	9.9% (inactive)
N#Cc1c2n(cnc1=O)CCCCC2	0% (inactive)
CCCCn1c(NC(=O)c2ccccc2Cl)c(C#N)c2nc3ccccc3nc21	35.8% (inactive)
Cc1c(/C(O)=C2/C(=O)C(=O)N(CCN3CCOCC3)C2c2cccnc2)cnn1-c1ccccc1 (stereo not given)	-12.5% (inactive)

Structure (SMILES)	cytotoxicity
CCCCOC(=O)CSc1nc(N)c(C#N)c(-c2ccc(OCC)cc2)c1C#N	17% (inactive)
O=S(=O)(NCc1cccs1)c1cccc2cccnc12	6.5% (inactive)
Cc1cc2nc(C(F)(F)F)[nH]c(=O)n2n1	2.8% (inactive)
COc1ccc(N=C2SC(C(=O)Nc3ccc4c(c3)OCO4)CC(=O)N2C)cc1 (stereo not given)	-25% (inactive)
CCOC(=O)c1c(CN2CCN(C)CC2)n(C)c2cc(Br)c(OC)cc12	-8.5% (inactive)
CC1CCCN(CCCNC(=O)c2coc3nc4ccccc4nc23)C1 (stereo not given)	9.2% (inactive)
O=S1(=O)CCC(NCC2CCCO2)C1 (stereo not given)	6.3% (inactive)
Cc1cccc(NC(=O)Nc2ccc(C#N)cc2)n1	12.8% (inactive)
Cc1ccc(NC(=O)CN2C(=O)COc3ccc(C)cc32)nc1	5.6% (inactive)
COC(=O)C1=C(C)N(c2cccc(Cl)c2)C(=O)C1	-6.2% (inactive)
CCOc1ccc(N2C(=O)c3ccc(C(=O)OCc4c(C)noc4C)cc3C2=O)cc1	-4.2% (inactive)
CCCCS(=O)(=O)/C=C\C1C2C=CC(C2)C1S(=O)(=O)CCCC (stereo not given)	-2.6% (inactive)
CC1CCCCC1NC(=O)CSc1nc2ccccc2c(=O)n1Cc1ccco1 (stereo not given)	-6.9% (inactive)
C=CCNc1nc(N2CCCCC2)c(C#N)c2c1CN(Cc1ccccc1)CC2	-1.7% (inactive)
CCCN(CCC)C(=O)C1CCN(c2cc(C)nc3c(-c4ccc(OC)c(OC)c4)c(C)nn23)CC1	7.2% (inactive)
Cc1onc(-c2ccccc2)c1C(=O)Nc1cc(C(F)(F)F)ccc1N1CCOCC1	60.3% (active)
Cc1ccc(Nc2nc(CSc3nnnn3-c3ccccc3)cc(=O)[nH]2)cc1	23.4% (inactive)
Cc1ccc(S(=O)(=O)NC(=O)NC(C)(C)C)cc1	12.4% (inactive)
Cc1cc(C)n(-c2nnc(C)n2/N=C/c2cc(Br)ccc2OCc2ccccc2)n1	65.2% (active)
CCn1c(=N)n(CC(O)COc2cccc(C)c2)c2ccccc21 (stereo not given)	23.6% (inactive)
COC(=O)c1ccccc1NS(=O)(=O)c1ccc2c3c(cccc13)C(=O)N2	20.3% (inactive)
COCCNC(=O)c1ccccc1-c1ccccc1C(=O)O	7.4% (inactive)
COC(=O)c1sccc1NC(=O)c1ccc(Cl)s1	1.5% (inactive)
O=C(CN1CCc2ccccc2C1)c1cccs1	-6.1% (inactive)
CC(=O)OC[C@H]1O[C@@H](n2ncc(=O)[nH]c2=O)[C@H](OC(C)=O)[C@@H]1OC(C)=O	54.7% (active)

Source: PubChem BioAssay AID431 (Sanford-Burnham Center for Chemical Genomics, 2006)
